Activity calls are given as the source filed them.

Here are results for 5 molecules from PubChem BioAssay.

A short description of test [1]: small molecules captured by biotinylated probe aFSTL3 – biochemical, small-molecule microarray, fluorescence 635/667, stem cell growth factor project, primary screen (AID 1064).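 Also: measures binding of the biotinylated anti-FSTL3 antibody to printed compounds.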 Particulars: higher = more signal.
A short description of test [2]: binders from COS7 lysate, DM2A8 probe, primary screen, torsin A project, cell lysate, small-molecule microarray, fluorescence 635/667 (AID 1065). Particulars: higher = more signal, COS7 lysate expressing mutant human TOR1A.
Test [3] is described as follows: small molecules captured by biotinylated probe aFGF2 – biochemical, small-molecule microarray, fluorescence 635/667, stem cell growth factor project, primary screen (AID 1067).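 Also: measures binding of biotinylated aFGF2 protein to printed compounds on slides; z-score merges feature fluorescence and signal-to-noise across triplicate slides.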 Particulars: higher = more signal.
Test [4] can be described thus: small molecules captured by biotinylated probe aFGF10 – biochemical, small-molecule microarray, fluorescence 635/667, stem cell growth factor project, primary screen (AID 1071).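 Also: score merges 667 nm spot intensity and signal to noise from triplicate slides.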 Particulars: higher = more signal.
Test [5] addresses Neurogenic locus notch homolog protein 2 (Homo sapiens) (UniProt Q04721). Kind of test: small molecules binding Notch2 protein – biochemical, small-molecule microarray, 635 nm fluorescence, stem cell growth factors, primary screen (AID 1073). Particulars: higher = more signal.
Test [6] has as its target Pro-neuregulin-1, membrane-bound isoform (Homo sapiens) (UniProt Q02297). Kind of test: small molecules binding neuregulin-1 protein – biochemical, small-molecule microarray, fluorescence 635/667, psychiatric disease protein project, primary screen (AID 1075).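 Also: score combines 667 nm spot fluorescence with signal to noise.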 Particulars: NRG1 binding, 635 nm fluorescence, higher = more signal.
The test system of test [7] is Neuregulin-1 EGF-like domain. Kind of test: small molecules binding NRG1 EGF domain – biochemical, small-molecule microarray, 635 nm fluorescence, primary screen (AID 1081).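 Also: binding of the protein to compounds printed on small-molecule microarray slides.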 Particulars: higher = more signal.
Test [8] in a line: FRG1 expression reporter modulators in myotubes – cell-based, C2C12 myotubes, firefly/Renilla luciferase, luminescence, FRG1 inhibition for FSHD, primary screen (AID 1084). Particulars: FRG1 promoter luciferase, higher = more signal, called active from +8 up or from −8 down.
Test [9] can be described thus: small molecules captured by biotinylated probe aFST – biochemical, small-molecule microarray, fluorescence 635/667, stem cell growth factor project, primary screen (AID 1086).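 Also: score merges 667 nm fluorescence with signal-to-noise of each printed compound spot.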 Particulars: higher = more signal.
Test [10] is described as follows: binders of probe aHhip on microarray, primary screen, stem cell growth factor project, biochemical, small-molecule microarray, fluorescence 635/667 (AID 1087).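 Also: score merges spot fluorescence at 667nm with spot signal to noise ratio.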 Particulars: higher = more signal.
In test [11] the test system is PRMT1 (protein arginine N-methyltransferase 1). Kind of test: small molecules binding arginine methyltransferase PRMT1 – biochemical, small-molecule microarray, 635 nm fluorescence, primary screen (AID 1088).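 Also: binding of Prmt1 protein to compounds spotted on small-molecule microarray slides.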 Particulars: higher = more signal.
Test [12] can be described thus: growth effects on S. cerevisiae YJM789 – YJM789 clinical isolate, OD600, 24 h, basal, primary screen (AID 1089).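 Also: growth of clinical yeast isolate S. cerevisiae YJM 789 seeded 1000 cells per well; test concentration not given here.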 Particulars: higher = more signal, called active from +8 up or from −8 down.
Test [13] can be described thus: S. pombe growth modifiers, basal conditions – strain 972, OD600, 24 h, no modulator, primary screen (AID 1090).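 Also: basal condition with compound alone and no growth modifier present; test concentration not given here.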 Particulars: S. pombe 972 growth, higher = more signal, called active from +8 up or from −8 down.
The nature of test [14]: budding yeast growth modifiers under rapamycin – strain BY4716, OD600, 96 h, primary screen (AID 1091). Also: test concentration not given here. Particulars: S. cerevisiae BY4716 + rapamycin, higher = more signal, called active from +8 up or from −8 down.
For test [15], the target named is Torsin-1A-interacting protein 2 (Homo sapiens) (UniProt Q8NFQ8). Briefly: small molecules binding lysate-expressed LULL1 – cell lysate, human LULL1 lysate, 635/667 nm fluorescence, primary screen (AID 1092).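 Also: probe is lysate of COS7 cells overexpressing human LULL1; score merges per-feature 667 nm fluorescence with signal-to-noise.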 Particulars: small-molecule microarray, hLULL1 lysate binding, 635 nm fluorescence; higher = more signal.
A short description of test [16]: optical density change of DRC41 E. coli – strain DRC41, OD650, 24 h, E. coli filamentation project, primary screen (AID 1093).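 Also: MC1000 strain lacking acrAB efflux and sulA so SOS filamentation is blocked; test concentration not given here.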 Particulars: E. coli DRC41 growth, higher = more signal, called active from +8 up or from −8 down.
The nature of test [17]: probe aLefty2 binding to arrayed compounds – biochemical, biotinylated probe, 635/667 nm fluorescence, primary screen (AID 1094).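 Also: score merges spot fluorescence near 667 nm with spot signal-to-noise ratio.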 Particulars: small-molecule microarray, higher = more signal.
Test [18] has as its system Noggin (protein binding on small-molecule microarray). Briefly: small molecules binding Noggin protein – biochemical, 635/667 nm fluorescence, primary screen (AID 1095).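 Also: score merges 667 nm feature fluorescence with signal to noise over triplicate slides.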 Particulars: 635 nm fluorescence, higher = more signal.
In test [19] the target is Neurogenic locus notch homolog protein 3 (Homo sapiens) (UniProt Q9UM47). Briefly: small molecules binding NOTCH3 protein – biochemical, 635/667 nm fluorescence, primary screen (AID 1096). Particulars: small-molecule microarray, 635 nm fluorescence, higher = more signal.
The nature of test [20]: probe aEGFR binding to arrayed compounds – biochemical, biotinylated probe, 635/667 nm fluorescence, primary screen (AID 1097).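 Also: probe is a biotinylated anti-EGFR antibody binding compounds printed on slides; score combines fluorescence near 667 nm and signal to noise of each spot.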 Particulars: small-molecule microarray, higher = more signal.

Chain of Pro-neuregulin-1, membrane-bound isoform (Homo sapiens) (Q02297 whole entry, looked up, the tested form may be a part, canonical isoform): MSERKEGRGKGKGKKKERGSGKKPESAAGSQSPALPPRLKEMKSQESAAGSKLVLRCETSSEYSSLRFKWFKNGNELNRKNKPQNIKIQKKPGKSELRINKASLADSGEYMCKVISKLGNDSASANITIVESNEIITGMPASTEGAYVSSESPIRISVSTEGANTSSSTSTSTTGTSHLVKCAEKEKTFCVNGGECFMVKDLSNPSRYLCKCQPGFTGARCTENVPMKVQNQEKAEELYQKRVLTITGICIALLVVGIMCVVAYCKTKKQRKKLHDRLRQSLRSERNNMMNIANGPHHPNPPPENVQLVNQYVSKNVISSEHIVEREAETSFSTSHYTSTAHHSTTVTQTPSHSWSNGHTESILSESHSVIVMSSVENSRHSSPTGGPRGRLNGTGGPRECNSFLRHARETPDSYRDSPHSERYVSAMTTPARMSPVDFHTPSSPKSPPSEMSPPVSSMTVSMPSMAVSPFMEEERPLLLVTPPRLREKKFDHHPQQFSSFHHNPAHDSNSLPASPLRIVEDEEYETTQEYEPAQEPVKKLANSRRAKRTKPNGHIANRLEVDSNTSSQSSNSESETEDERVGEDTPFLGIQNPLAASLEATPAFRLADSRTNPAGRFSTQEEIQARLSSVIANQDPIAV
Chain of Torsin-1A-interacting protein 2 (Homo sapiens) (Q8NFQ8 whole entry, looked up): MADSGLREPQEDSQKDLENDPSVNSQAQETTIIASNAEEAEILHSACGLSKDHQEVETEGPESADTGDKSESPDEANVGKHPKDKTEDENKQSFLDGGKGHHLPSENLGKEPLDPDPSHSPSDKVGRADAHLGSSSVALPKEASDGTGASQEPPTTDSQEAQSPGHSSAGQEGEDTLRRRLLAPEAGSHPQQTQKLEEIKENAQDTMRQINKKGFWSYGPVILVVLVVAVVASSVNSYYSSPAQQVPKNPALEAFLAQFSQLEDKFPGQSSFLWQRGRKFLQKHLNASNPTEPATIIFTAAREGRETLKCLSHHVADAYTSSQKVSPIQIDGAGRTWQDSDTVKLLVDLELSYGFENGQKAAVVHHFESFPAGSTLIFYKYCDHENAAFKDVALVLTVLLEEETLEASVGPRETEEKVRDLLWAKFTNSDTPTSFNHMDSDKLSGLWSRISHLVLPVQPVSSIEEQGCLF
Chain of Neurogenic locus notch homolog protein 3 (Homo sapiens) (Q9UM47 whole entry, looked up): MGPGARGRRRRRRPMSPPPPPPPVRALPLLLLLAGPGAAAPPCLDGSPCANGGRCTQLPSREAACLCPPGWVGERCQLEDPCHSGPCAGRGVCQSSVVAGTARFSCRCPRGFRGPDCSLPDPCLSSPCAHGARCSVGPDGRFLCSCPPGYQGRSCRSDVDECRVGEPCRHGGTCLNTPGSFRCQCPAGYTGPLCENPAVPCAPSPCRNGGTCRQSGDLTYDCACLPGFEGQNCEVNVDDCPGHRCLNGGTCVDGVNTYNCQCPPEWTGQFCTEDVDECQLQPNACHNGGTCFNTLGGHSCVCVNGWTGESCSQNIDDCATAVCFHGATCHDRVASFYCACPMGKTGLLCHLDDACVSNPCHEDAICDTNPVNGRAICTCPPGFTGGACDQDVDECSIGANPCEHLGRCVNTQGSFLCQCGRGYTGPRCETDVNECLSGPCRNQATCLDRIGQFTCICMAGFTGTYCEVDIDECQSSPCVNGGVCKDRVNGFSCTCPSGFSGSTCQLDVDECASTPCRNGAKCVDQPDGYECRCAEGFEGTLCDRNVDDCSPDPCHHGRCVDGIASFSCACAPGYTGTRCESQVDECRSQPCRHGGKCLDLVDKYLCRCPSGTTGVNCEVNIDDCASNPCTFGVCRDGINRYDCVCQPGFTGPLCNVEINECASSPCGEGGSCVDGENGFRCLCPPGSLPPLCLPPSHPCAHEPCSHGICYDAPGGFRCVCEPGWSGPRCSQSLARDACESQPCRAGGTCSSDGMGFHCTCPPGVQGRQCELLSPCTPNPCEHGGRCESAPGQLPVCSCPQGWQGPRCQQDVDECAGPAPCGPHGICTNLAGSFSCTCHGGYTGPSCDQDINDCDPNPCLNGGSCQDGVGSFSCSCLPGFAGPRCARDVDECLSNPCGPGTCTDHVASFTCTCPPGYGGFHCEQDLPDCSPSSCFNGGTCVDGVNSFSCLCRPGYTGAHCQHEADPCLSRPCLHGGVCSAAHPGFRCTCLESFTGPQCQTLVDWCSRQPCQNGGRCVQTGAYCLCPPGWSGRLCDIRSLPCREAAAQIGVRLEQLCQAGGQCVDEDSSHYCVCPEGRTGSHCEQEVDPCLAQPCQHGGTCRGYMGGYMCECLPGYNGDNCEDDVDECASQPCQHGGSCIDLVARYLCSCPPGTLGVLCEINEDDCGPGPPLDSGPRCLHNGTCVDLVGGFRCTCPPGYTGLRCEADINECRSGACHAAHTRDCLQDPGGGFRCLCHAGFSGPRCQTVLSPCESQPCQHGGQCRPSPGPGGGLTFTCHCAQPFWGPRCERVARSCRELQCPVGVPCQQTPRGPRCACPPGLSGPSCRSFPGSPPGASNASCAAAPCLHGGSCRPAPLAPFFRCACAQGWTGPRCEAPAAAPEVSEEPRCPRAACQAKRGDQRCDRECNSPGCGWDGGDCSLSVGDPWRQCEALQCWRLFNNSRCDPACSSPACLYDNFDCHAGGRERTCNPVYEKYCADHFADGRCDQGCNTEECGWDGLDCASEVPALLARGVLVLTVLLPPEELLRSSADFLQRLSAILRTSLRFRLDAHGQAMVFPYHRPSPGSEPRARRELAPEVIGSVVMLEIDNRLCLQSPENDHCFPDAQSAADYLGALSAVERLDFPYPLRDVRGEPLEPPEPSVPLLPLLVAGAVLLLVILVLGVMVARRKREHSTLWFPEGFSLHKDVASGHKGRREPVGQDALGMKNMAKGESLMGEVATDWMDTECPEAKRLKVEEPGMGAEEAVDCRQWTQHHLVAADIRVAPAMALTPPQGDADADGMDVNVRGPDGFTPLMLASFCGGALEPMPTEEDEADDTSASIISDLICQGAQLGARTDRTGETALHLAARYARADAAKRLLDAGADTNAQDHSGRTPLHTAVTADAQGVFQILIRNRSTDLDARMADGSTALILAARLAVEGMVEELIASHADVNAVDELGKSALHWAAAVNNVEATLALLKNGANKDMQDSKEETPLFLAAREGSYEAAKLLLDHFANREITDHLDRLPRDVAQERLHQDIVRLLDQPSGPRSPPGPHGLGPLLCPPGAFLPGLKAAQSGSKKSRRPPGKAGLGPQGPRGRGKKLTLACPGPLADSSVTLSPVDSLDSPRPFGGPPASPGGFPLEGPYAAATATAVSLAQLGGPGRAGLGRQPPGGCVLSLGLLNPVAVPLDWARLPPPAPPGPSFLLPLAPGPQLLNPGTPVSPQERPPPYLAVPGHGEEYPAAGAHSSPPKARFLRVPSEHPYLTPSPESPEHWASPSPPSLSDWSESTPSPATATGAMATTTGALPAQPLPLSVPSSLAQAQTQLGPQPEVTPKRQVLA

For `CC(C)(C)OC(=O)CC[C@]1(C(=O)NCc2ccccc2)N=C(c2ccc(OCCCO)cc2)O[C@H]1c1ccccc1`, the composite z-score in test [1] was 0.0895; in test [2], 0.8; in [3], -0.0036; in [4], 1; in test [5] it was 0.979; in [6], 1.94. Besides, the composite z-score is 1.23 in [7]; 1.04 in test [9]; -0.0645 in test [10]; 1.55 in test [11]; 3.71 in test [15]; -0.0354 in [17]. Moreover, the composite z-score in [18] is 0.798; in test [19] it was 0.97; in test [20], -0.123. The z-score is -2.08 (inactive) in [8]; -0.105 (inactive) in test [12]; 0.851 (inactive) in test [13]; 1.64 (inactive) in test [14]; 0.0596 (inactive) in test [16].

Take `O=C1[C@H]2[C@H]3[C@H](O)[C@H](O)CC(=NOC[C@@H](O)COCc4ccco4)[C@H]3CC[C@H]2C(=O)N1Cc1ccc2c(c1)OCO2`: the composite z-score in test [1] was -0.707; in test [2], 1.73; in test [3], -0.204; in [4], -0.143; in test [5] it was -0.282; in test [6], -0.621. In addition, the composite z-score in test [7] is 0.561; in test [9], -0.3; in [10] it was -0.44; in test [11] it was 1.29; in test [15], -0.829; in test [17], -0.29. For the same molecule, the figures for the composite z-score in test [18], in [19] and in test [20] were 0.154, -0.0875 and -0.0039, respectively. The z-score in [8] is 0.316 (inactive); in test [12], -0.285 (inactive); in test [13] it was -0.279 (inactive); in test [14] it was -1.09 (inactive); in [16], 0.617 (inactive).

`COC(=O)[C@H](C)NC(=O)CCC1CC(OC(=O)NCCc2ccc(F)cc2)CC2(CCCC(COC(=O)NCCc3ccc(Cl)cc3)O2)O1` (stereo not given in full): the composite z-score was -0.655 in [1]; 1.39 in test [2]; -0.0579 in test [3]; 0.812 in [4]; 1.15 in test [5]; 0.691 in test [6]. The composite z-score is 0.595 in test [7]; 0.393 in [9]; -0.0672 in [10]; 1.24 in [11]; 2.39 in test [15]; -0.0237 in test [17]. In addition, the composite z-score in [18] was 0.244; in [19], 1.12; in test [20], -0.0989. Also, the z-score in test [8] was 1.11 (inactive); in test [12] it was 0.86 (inactive); in test [13], 0.812 (inactive); in test [14] it was 1.2 (inactive); in test [16] it was 0.126 (inactive).

Take `CCOC(=O)CCN1C(=O)[C@H]2[C@H]3[C@H](O)[C@H](O)CC(=NOC[C@@H](O)COCc4ccco4)[C@H]3CC[C@H]2C1=O`: the composite z-score in test [1] is -0.528; in test [2] it was -0.0277; in [3], -0.0996; in test [4] it was 0.483; in test [5], 0.722; in [6], 0.035. Besides, the composite z-score is 0.148 in test [7]; 0.132 in [9]; 0.28 in test [10]; 1.46 in test [11]; 0.756 in test [15]; -0.188 in test [17]. In addition, the composite z-score is 0.474 in test [18], 0.921 in test [19] and 0.0649 in test [20]. Also, the z-score is 0.122 (inactive) in [8]; -0.114 (inactive) in test [12]; -3.86 (inactive) in test [13]; -0.86 (inactive) in test [14]; 0.09 (inactive) in test [16].

`CCOC(=O)[C@H](Cc1ccccc1)NC(=O)CCC1CC(OC(=O)NCCc2ccc(F)cc2)CC2(CCCC(COC(=O)NCC(c3ccccc3)c3ccccc3)O2)O1` (stereo not given in full): the composite z-score in test [1] is -0.183; in [2], 0.0877; in test [3] it was -0.0785; in [4], 0.627; in test [5], 0.823; in test [6], 0.852. Besides, the composite z-score in test [7] was 0.919; in test [9], 0.486; in test [10], 0.0053; in test [11] it was 1.57; in test [15] it was 2.18; in test [17], -0.199. The composite z-score in test [18] is 0.538; in [19], 1.14; in [20] it was -0.139. Further, the z-score was 2.14 (inactive) in test [8]; 0.378 (inactive) in [12]; 0.745 (inactive) in [13]; -0.436 (inactive) in test [14]; 0.0565 (inactive) in [16].
